Out of some 69,000 compounds screened, about 8,600 (12%) showed an effect of 50% or more. The list comes from a sample in which strong results are over-represented; it also holds similar structures and randomly drawn compounds.

For this experiment, the system named is Plasmodium berghei. The experiment in a line: Screen against P. berghei liver stage (PbLuc), transformed with Luciferase, at 10uM. Particulars: tested at 10 uM. Type of experiment: functional, HepG2.
Regarding `Cc1cc(N2CCC(C(=O)N(C)C)CC2)nc(-c2ccncc2)n1`, the INHIBITION came out at -148%.

Regarding `Cc1cccc(C(=O)NC2CCN(c3cnn(C)c3)C2=O)c1C` (stereo not given), the INHIBITION is recorded as 30.5%.

In the case of `COc1cc(CNCC(O)c2ccc(C)cc2)cc2c1OCCO2` (stereo not given), the INHIBITION was 21.8%.

Turning to `CCC(c1nc(C(C)C)nn1-c1ccncc1C)n1cccn1` (stereo not given), the INHIBITION is reported as 57.2%.

As for `CN1[C@@H](C(=O)NCC2CC2)C[C@@H]2CN(Cc3ccoc3)C[C@@H]21`, the INHIBITION was 1.34%.

With `COc1ccc(S(=O)(=O)N2CCOC(Cn3ccnc3)C2)cc1` (stereo not given), the INHIBITION is 8.12%.

With `COCC(=O)N1CCC(c2nc3ccc(-c4ccncc4)cn3n2)CC1`, the INHIBITION is listed as 53.4%.

On to `OCCN1CCCC(c2nccnc2Oc2ccccc2)C1` (stereo not given), for which the INHIBITION is reported as -3.31%.

Turning to `Cc1ccc(C(CNC(=O)Nc2cn[nH]c2)N2CCOCC2)o1` (stereo not given), the INHIBITION is -45.6%.

Consider `CCOC(=O)N1CCN(C(=O)CCn2cccc2)CC1`, for which the INHIBITION is reported as 35%.

Consider `COc1ncccc1C(=O)N1CCCC1c1nc(-c2ccccc2)n[nH]1` (stereo not given), for which the INHIBITION is reported as 47.6%.

As for `Cc1ccc(N2CCN(C(=O)COc3nccc(C)n3)CC2)nn1`, the INHIBITION is recorded as 50.5%.

For the compound `Cc1cc(C)nc(C2CCN(C(=O)CCn3ncc4ccccc43)C2)n1` (stereo not given), the INHIBITION amounted to 9.93%.

As to `c1cc(CN2CCc3ncnc(C4CCOC4)c3CC2)ccn1` (stereo not given), the INHIBITION was 29.8%.

Take `Cc1noc([C@@H]2C[C@@H]3CCN(c4nnc(C)s4)C[C@H]3O2)n1`: the INHIBITION stood at -21.1%.

As to `CCOC1COC2(CCN(CC3CCOCC3)CC2)C1` (stereo not given), the INHIBITION amounted to 31.2%.

On to `CC(C)n1cnnc1CN(C)Cc1cnc(-c2ccccn2)nc1`, for which the INHIBITION is listed as -36.3%.

Regarding `OC(COCc1ccccc1)CSc1nnc(C2CC2)n1C1CC1` (stereo not given), the INHIBITION is 52.8%.

In the case of `CC(Cn1cccn1)NCCCc1nc(-c2cccs2)no1` (stereo not given), the INHIBITION came to 10%.

For the compound `COCCN1CCC(CN(CC2CCCO2)C(=O)Cn2cccn2)CC1` (stereo not given), the INHIBITION was 15.4%.

In the case of `CC1NC(=O)COC12CCN(C(=O)Cc1ccsc1)CC2` (stereo not given), the INHIBITION is listed as -28.6%.

For `O=C1CCC(c2nc(C3CCN(C(=O)Cc4cccs4)CC3)no2)N1` (stereo not given), the INHIBITION is -31.1%.

Regarding `O=C1CN(c2cc(-c3ccccc3F)nc3ccnn23)CCCN1`, the INHIBITION was 6.11%.

`CC(C(=O)NCCc1ccc2c(c1)OCCO2)n1cncn1` (stereo not given): the INHIBITION is listed as 35.4%.

On to `Cc1cccc(CN2CC[C@@H]3O[C@@H](C(=O)N4CCN(C)CC4)C[C@@H]32)n1`, for which the INHIBITION was -5.25%.

On to `CC(CC(=O)NCCS(N)(=O)=O)C1CCCCC1` (stereo not given), for which the INHIBITION was 16%.

With `COc1cc2cc(C(=O)O)n(C)c2c(OC)c1OC`, the INHIBITION is given as -9.48%.

Regarding `CN(Cc1cccs1)C(=O)c1ccc(=O)n(C)c1`, the INHIBITION is reported as 53.3%.

Consider `O=C(N1CCCCC1)N1CCCC1c1nnc2n1CCNC2` (stereo not given), for which the INHIBITION is 36.6%.

Consider `COC(=O)[C@H](C)NC(=O)c1cnc(Cc2ccc(F)cc2)s1`, for which the INHIBITION came out at 51.7%.

Values taken from ChEMBL document CHEMBL4513216, “Probing the Open Global Health Chemical Diversity Library for Multistage-Active Starting Points for Next-Generation Antimalarials” (ACS Infect Dis, 2020).
